Measurements reported in PubChem BioAssay (NCATS).
Unmarked numbers belong to inactive results. Results filed as inconclusive are left out. Entries that show only a call come without a potency. Calls of active or inactive are those of the source. Unless noted, the call rests on the fitted dose curve; in most records, active means well fitted curve in the direction sought with a large enough effect; inconclusive means small, poorly fitted or top-dose-only effect, or another doubt; inactive means no such curve, though single readings can be large; an effect the other way counts as inactive or inconclusive.

How the values were obtained:
[1] = Confirmation and Secondary Assay for Modulators of Hemoglobin Beta Chain Splicing at IVS2 654 locus (AID 910);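 further: per-well total GFP intensity by laser scanning cytometry after 2-day treatment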
Method in brief: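 HeLa cells stably carrying EGFP interrupted by mutant beta-globin IVS2-654 intron (CMV-driven) were treated with compound for 2 days at 37C; corrected splicing was scored as total peak GFP intensity per well (488 nm excitation, 500-520 nm emission).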

[2] = Confirmation and Secondary Assay for Modulators of Hemoglobin Beta Chain Splicing at IVS2 705 locus (AID 930);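 further: HeLa cells stably expressing the EGFP-705 splicing reporter; GFP fluorescence per well restored by corrected splicing of the IVS2-705 intron in EGFP; series mostly up to about 46 µM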
Method in brief: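 Stable HeLa line with EGFP disrupted by mutant beta-globin intron 2 (705). Overnight attachment, then 2 days of compound at 37C, 5% CO2. Signal: peak GFP intensity summed over objects 5-250 µm.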

[3] = target: Cytochrome P450 2C19 (Homo sapiens) (UniProt P33261); assay: qHTS Assay for Inhibitors and Substrates of Cytochrome P450 2C19 (AID 899); further: nearly all actives have a fitted effect of over 60% in size; further: potency means the concentration at half of the fitted maximal effect
Sequence of Cytochrome P450 2C19 (Homo sapiens) (P33261 whole entry, looked up): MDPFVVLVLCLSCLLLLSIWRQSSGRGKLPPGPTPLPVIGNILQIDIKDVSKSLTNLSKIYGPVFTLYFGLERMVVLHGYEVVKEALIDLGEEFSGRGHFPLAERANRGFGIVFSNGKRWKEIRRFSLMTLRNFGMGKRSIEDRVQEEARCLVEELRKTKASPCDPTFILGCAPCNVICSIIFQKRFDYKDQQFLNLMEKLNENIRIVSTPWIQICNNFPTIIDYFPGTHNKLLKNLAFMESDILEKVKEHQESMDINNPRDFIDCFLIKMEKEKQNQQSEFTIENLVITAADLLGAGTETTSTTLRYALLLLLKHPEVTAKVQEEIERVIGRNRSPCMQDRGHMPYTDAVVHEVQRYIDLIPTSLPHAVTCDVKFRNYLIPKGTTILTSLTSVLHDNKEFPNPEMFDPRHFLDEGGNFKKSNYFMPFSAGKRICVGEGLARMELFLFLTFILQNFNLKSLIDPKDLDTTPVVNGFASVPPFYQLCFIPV
Method in brief: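 NADPH-dependent conversion of Luciferin-H EGE (10uM, at KM) by 5nM enzyme in 50mM KPO4, 60 min at 37C following 10 min compound preincubation. Stopped with luciferin detection buffer; luminescence read after 20 min.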

[4] = qHTS Assay for Identification of Small Molecule Agonists for Hypoxia Response Element Signaling Pathway (AID 914; active means well fitted activation curve with a large enough effect in the signal ratio, with a control signal flat, not every such curve was filed as active; the % refers to the signal ratio); settings: ME-180 (cervical carcinoma) HRE-bla reporter, beta-lactamase ratio, CoCl2, 17 h; active compounds read high
Method in brief: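 Reporter activity (beta-lactamase, CCF4 460nm/530nm ratio) in HRE-bla ME-180 cells is recorded after 17 h compound exposure with EC50 CoCl2 at 37 degrees Celsius. AC50 values come from titration data.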

In the case of `CC1CC2C3CC(F)C4=CC(=O)C=C[C@@]4(C)[C@@]3(F)C(O)C[C@]2(C)[C@]1(O)C(=O)COC(=O)C(C)(C)C` (some centres not stated), the outcome [1] is reported as “inactive” and the outcome [2] is reported as “inactive”.

With `CNC(C)C1CC[C@H](N)[C@@H](OC2C(N)C[C@H](N)[C@@H](OC3OC[C@](C)(O)C(NC)[C@H]3O)C2O)O1` (some centres not stated) the outcome [1] was “inactive” and the outcome [2] was “inactive”.

With `C[C@H]1COC(=O)[C@H]2CCCN2C(=O)[C@@H](C)COC(=O)[C@H](Cc2ccccc2)NC1=O` the Potency [3] was “inactive” and the activation [4] was -0.107%.

In the case of `CO[C@@H]1COC(=O)[C@H](Cc2ccccc2)NC(=O)C/C=C\[C@@H](C)[C@H](OC)COC(=O)[C@@H](C)NC(=O)C/C=C\[C@H]1C`, the Potency [3] is reported as “inactive”.

In the case of `C[C@@H](c1ccccc1)N1C(=O)[C@H]2[C@@H]3[C@H](O)C=CC(=O)[C@H]3CC[C@H]2C1=O`, the Potency [3] is reported as “inactive”.

In the case of `COC(=O)[C@H](Cc1ccccc1)NC(=O)[C@@H](C)CO`, the Potency [3] is reported as 1260 nM (active) and the activation [4] is reported as 5.86%.

With `CC(=O)OC[C@H]1O[C@@H](O/N=C2/[C@H]3O[C@@H]3[C@@H](O)[C@H]3[C@H]2CCn2c(=O)n(-c4ccccc4)c(=O)n23)[C@H](OC(C)=O)[C@@H](OC(C)=O)[C@@H]1OC(C)=O` the Potency [3] was “inactive”.

In the case of `CC(=O)OC[C@@H]1O[C@H](C/C=N\O[C@@H](C)c2cn([C@H]3COC[C@H]3O)nn2)C=C[C@@H]1OC(C)=O`, the Potency [3] is reported as “inactive”.

In the case of `CN1C[C@H](C(=O)N[C@@]2(C)O[C@@]3(O)C4CCCN4C(=O)C(Cc4ccccc4)N3C2=O)C[C@H]2c3cccc4[nH]cc(c34)C[C@H]21` (some centres not stated), the outcome [1] is reported as “inactive” and the outcome [2] is reported as “inactive”.

With `COc1cc2c(c(OC)c1OC)-c1ccc(OC)c(=O)cc1C(NC(C)=O)CC2` (configuration not stated) the outcome [1] was “inactive” and the outcome [2] was “inactive”.

In the case of `O=C1[C@H]2[C@H]3[C@H](O)[C@H](O)C/C(=N/OCc4ccccc4)[C@H]3CC[C@@H]2C(=O)N1C[C@@H]1CCCO1`, the Potency [3] is reported as “inactive”.

For `O=C1[C@H]2[C@H]3[C@H](O)[C@H](O)C/C(=N/OC[C@@H](O)COCc4ccco4)[C@@H]3CC[C@@H]2C(=O)N1C[C@@H]1CCCO1`, the Potency [3] was “inactive”.

With `C#CCCCO/N=C1/C[C@@H](O)[C@@H](O)[C@@H]2[C@@H]3C(=O)N(Cc4ccccc4)C(=O)[C@H]3CC[C@@H]12` the Potency [3] was “inactive”.

With `CC(C)=CCC/C(C)=C/CO/N=C1/C[C@@H](O)[C@@H](O)[C@@H]2[C@@H]3C(=O)N(Cc4ccccc4)C(=O)[C@H]3CC[C@@H]12` the Potency [3] was “inactive”.

For `CO[C@@H]1COC(=O)[C@H]2CCCN2C(=O)[C@@H](C)COC(=O)CCC[C@H]1C`, the Potency [3] was “inactive”.

With `CC(C)(C)NCC(O)COc1cccc2c1CC(O)C(O)C2` (configuration not stated) the outcome [1] was “inactive” and the outcome [2] was “inactive”.

With `CC(CCC(=O)O)C1CCC2C3CC[C@H]4CC(O)CC[C@@]4(C)C3CC[C@@]12C` (some centres not stated) the outcome [1] was “inactive” and the outcome [2] was “inactive”.

For `COc1cc2c(cc1OC)C1C(=O)c3c(O)cc4c(c3OC1CO2)C=CC(C)(C)O4` (configuration not stated), the outcome [1] was “inactive” and the outcome [2] was “inactive”.

With `C=C1c2c(Cl)ccc(O)c2C(O)=C2C(=O)[C@]3(O)C(O)=C(C(N)=O)C(=O)C(N(C)C)C3C(O)C12` (some centres not stated) the outcome [1] was “inactive” and the outcome [2] was “inactive”.

With `CC(C)CC1C(=O)N2CCCC2C2(O)O[C@@](NC(=O)C3C=C4c5cccc6[nH]c(Br)c(c56)CC4N(C)C3)(C(C)C)C(=O)N12` (some centres not stated) the outcome [1] was “inactive” and the outcome [2] was “inactive”.

In the case of `CCN1C(=O)[C@@H]2[C@H]3C(=CC[C@@H]2C1=O)C1(OCCCO1)[C@H]1O[C@@H]1[C@H]3O`, the Potency [3] is reported as 1580 nM (active).
